Records with an inconclusive call do not appear. Entries that show only a call come without a potency. Values without a mark were called inactive. Active and inactive are the calls of the source. Calls come from the whole dose curve; as a rule, active = well fitted inhibition curve with a large enough effect; inconclusive = small, poorly fitted or top-dose-only effect; inactive = flat fitted curve, though single readings scatter.
Experiments:
CRL-7250 = normal cell line; assay: Cytotoxic Profiling of Annotated Libraries Using Quantitative High-Throughput Screening (AID 1296008); conditions: Five cell lines viability, CellTiter-Glo ATP luminescence, 48-72 h; max response: active compounds read low; note: potency is the fitted concentration of half-maximal effect
Outline: (§1)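 Compounds were pin-transferred onto cells and incubated 48 or 72 hr at 37 degree Celsius, 95% humidity. CellTiter-Glo was added, plates sat 10 min at room temperature, then ATP-coupled luminescence was imaged as the viability read-out.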

HEK293 = assay: as above; conditions: Five cell lines viability, CellTiter-Glo ATP luminescence, 48-72 h; max response: active compounds read low
Outline: as §1

HaCat [1] = assay: as above; conditions: Five cell lines viability, CellTiter-Glo ATP luminescence, 48-72 h; max response: active compounds read low
Outline: as §1

KB-3-1 = assay: as above; conditions: Five cell lines viability, CellTiter-Glo ATP luminescence, 48-72 h; max response: active compounds read low
Outline: as §1

NIH3T3 = assay: as above; conditions: Five cell lines viability, CellTiter-Glo ATP luminescence, 48-72 h; max response: active compounds read low
Outline: as §1

HACAT [2] = assay: qHTS assay to identify novel small-molecules to repurpose for Merkel cell carcinoma treatment (AID 1296009); conditions: MCC and control cell lines, CellTiter-Glo viability, 72 h; at 44.8 µM (top of the series) unless noted
Outline: (§2)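 Luminescence from CellTiter-Glo, read 10 min after addition at room temperature, reported viability following a 72 hr, 37 degree celsius treatment with NPC or MIPE compounds in titration; values normalized to plate controls.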

HEK293T = assay: as above; conditions: MCC and control cell lines, CellTiter-Glo viability, 72 h; series mostly up to 44.8 µM
Outline: as §2
Note: nearly all actives have a fitted effect of over 60% in size.

Compound	max response (CRL-7250) [%]	outcome (HEK293)	outcome (HaCat [1])	outcome (KB-3-1)	outcome (NIH3T3)	outcome (HACAT [2])	Potency (HEK293T)	max response (KB-3-1) [%]	max response (NIH3T3) [%]	outcome (CRL-7250)	Potency (NIH3T3)
COc1ccc2c(c1)OC[C@]1(O)c3cc4c(cc3O[C@H]21)OCO4	-0.876	inactive	inactive	inactive	inactive	inactive	inactive	–	–	–	–
CC/C=C/CC1=C(CCCCCCCC(=O)O)CCC1=O	0.164	inactive	inactive	–	–	inactive	inactive	0.0316	-0.116	–	–
CC1=C2C3OC(=O)C(C)C3(O)CCC2(C)CCC1=O (centres undefined)	-29.1	inactive	inactive	inactive	inactive	inactive	inactive	–	–	–	–
CC1=CC2(O)/C=C/C(C)(O)CC(O)/C=C/C(=O)OC23C(=O)NC(CC(C)C)C3C1C (centres undefined)	-2.92	inactive	inactive	–	inactive	inactive [at 17.4 µM]	inactive	-3.67	–	–	–
CC(=O)O[C@H]1C[C@@H]2[C@]3(CC[C@]4(C)[C@@H](C5(C)CCC(C(C)(C)O)O5)[C@@H](O)C[C@@]24C)C[C@@]32CC[C@H](O[C@@H]3OC[C@@H](O)[C@H](O)[C@H]3O)C(C)(C)[C@H]12 (some centres undefined)	4.65	inactive	inactive	inactive	–	inactive [at 17.4 µM]	inactive	–	1.48	–	–
O=C(/C=C/c1ccc(O)cc1)OCC1=C[C@@H](O)[C@@H]2C=CO[C@@H](O[C@@H]3O[C@H](CO)[C@@H](O)[C@H](O)[C@H]3O)[C@H]12	-2.56	inactive	inactive	inactive	inactive	inactive [at 17.4 µM]	inactive	–	–	–	–
CC(C)[C@H]1CCC(CO)=C[C@@H]1/C=C(\CO)C(=O)O	-1.21	inactive	inactive	–	–	inactive	inactive	7.99	-1.04	–	–
CC1=C2C(=O)C=C(CO)[C@@H]2[C@H]2OC(=O)[C@H](C)[C@@H]2[C@@H](O)C1	–	inactive	inactive	–	–	inactive	inactive	1.39	-3.32	inactive	–
CC1=CC(=O)C[C@H]2[C@@H]1CC[C@@H](C)[C@]21CO[C@H](c2ccoc2)C1=O	3.91	inactive	inactive	–	–	inactive	inactive	-0.71	-2.85	–	–
CCOC(=O)[C@H]1O[C@@H]1C(=O)N[C@@H](CC(C)C)C(=O)NCCC(C)C	–	inactive	inactive	inactive	–	inactive	inactive	–	-2.92	inactive	–
Cc1[nH]cnc1C1CCN(c2nc3cccc4c3n2CCC4=O)CC1	–	inactive	inactive	–	inactive	inactive	inactive	2.43	–	inactive	–
C/C=C/C1=CC2=CC(=O)C(C)(O)C(OC(=O)c3c(C)cc(O)cc3O)C2CO1 (centres undefined)	1.95	inactive	inactive	–	inactive	inactive	inactive	2.68	–	–	–
C=C1[C@H]2[C@H](O[C@@H]3O[C@H](COC(=O)/C=C/c4cc(OC)c(O)c(OC)c4)[C@@H](O)[C@H](O)[C@H]3O)OC=C(C(=O)O)[C@H]2C[C@@H]1O	–	inactive	inactive	inactive	–	inactive [at 17.4 µM]	inactive	–	4.54	inactive	–
COc1c2c(c(C)c3c1C(=O)OC3)OC1(C)CC(O)C3(O)C(C)(C)OC(=O)CCC3(C)C1C2 (centres undefined)	-8.09	inactive	inactive	–	inactive	inactive [at 17.4 µM]	inactive	8.81	–	–	–
COc1cc(/C=C/C(=O)OC2[C@H](O)CC(O)(C(=O)O)C[C@H]2O)ccc1O (some centres undefined)	3.9	inactive	inactive	–	–	inactive	inactive	0.663	-0.19	–	–
CC(C)C(C#N)O[C@@H]1O[C@H](CO[C@@H]2OC[C@](O)(CO)[C@H]2O)[C@@H](O)[C@H](O)[C@H]1O (some centres undefined)	0.582	inactive	inactive	–	–	inactive	inactive	5.78	3.22	–	–
Cc1cccc(-c2[nH]c(CNc3ccccc3F)nc2-c2ccc3ncnn3c2)n1	–	inactive	inactive	–	–	inactive	inactive	6.62	–	inactive	7.31 µM (active)

Reference: PubChem BioAssay (NCATS)
